Screening results from PubChem BioAssay.
RGS7-Gao reg = human RGS7-Galphao interaction regulation; Multiplexed bead flow cytometry, RGS7-Galphao binding; actives lie on both sides; hit rate 0.35% among 220,000; binding response (% of control), % at 10 µM; P09471; in the data active = binding response below about 49% or above about 150%; inconclusive = no clear call, values can overlap the other calls; inactive = in between;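 note: fluorescent Galphao held in activated GDP-AlF4 state binding bead-coupled RGS7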
Target sequence (P09471 whole entry, looked up): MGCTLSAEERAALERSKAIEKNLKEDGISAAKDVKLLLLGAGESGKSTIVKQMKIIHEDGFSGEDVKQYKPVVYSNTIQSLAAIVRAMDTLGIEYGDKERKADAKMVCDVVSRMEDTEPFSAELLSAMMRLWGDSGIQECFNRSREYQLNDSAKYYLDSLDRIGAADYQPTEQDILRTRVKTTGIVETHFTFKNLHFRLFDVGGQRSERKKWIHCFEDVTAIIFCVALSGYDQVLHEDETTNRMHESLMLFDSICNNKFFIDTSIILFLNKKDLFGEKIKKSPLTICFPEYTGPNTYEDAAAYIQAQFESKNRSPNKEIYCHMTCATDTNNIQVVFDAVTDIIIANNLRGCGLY
GSH fluor = compound fluoresces at 488/530 nm on GSH beads. GSH beads flow cytometry, compound fluorescence 488/530 nm; hits give high values. fluorescence (KMESF) at 10 µM. hit rate 0.25% among 190,000; in the data active = fluorescence above about 89;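 note: glutathione beads carrying GST-tagged Bcl family fusion proteins plus one bare bead set; values are compound well signal with DMSO vehicle wells as background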
RGS4-Gao reg = modulates binding of RGS4 to human Galphao | P09471 | hit rate 0.33% among 220,000 | Multiplexed bead flow cytometry; actives lie on both sides | binding response (% of control), % at 10 µM; in the data active = binding response below about 49% or above about 150%; inactive = in between;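 note: fluorescent Galphao activated with aluminum fluoride binding bead-coupled RGS4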
RGS16-Gao HTS = RGS16-Galphao interaction regulator (human); O15492+P09471; bead-based flow cytometry RGS16-Galphao binding, fluorescence; actives lie on both sides; binding response (% of control), % at 10 µM; hit rate 0.38% among 220,000; AID 1441;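 note: Galphao activated by GDP with aluminum fluoride before binding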
Target sequence (O15492 whole entry, looked up): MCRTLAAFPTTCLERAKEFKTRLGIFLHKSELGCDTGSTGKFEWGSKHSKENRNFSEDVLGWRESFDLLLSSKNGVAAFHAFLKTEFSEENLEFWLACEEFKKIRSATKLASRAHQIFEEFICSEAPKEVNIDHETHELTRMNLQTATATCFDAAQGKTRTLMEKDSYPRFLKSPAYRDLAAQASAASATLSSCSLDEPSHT
Target sequence (P09471 whole entry, looked up): as the sequence (P09471 whole entry, looked up) above
Avidin bead fluor = compound fluoresces at 488/530 nm on avidin beads; compound fluorescence 488/530 nm, flow cytometry; hits give high values; fluorescence (KMESF) at 10 µM; hit rate 0.38% among 220,000; in the data active = fluorescence above about 47
RGS8-Gao = human RGS8-Galphao interaction regulation. response (percent of control binding), % at 10 µM. hit rate 0.34% among 220,000. P09471. AID 1423. multiplexed bead flow cytometry, RGS8-Galphao binding; actives lie on both sides; in the data active = response below about 60% or above about 140%; inactive = in between;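 note: Galphao activated as the GDP aluminium fluoride complex binding bead-coupled RGS8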
RGS4-Gao HTS = modulates binding between human RGS4 and Galphao; shares compounds with RGS16-Gao HTS; hit rate 99% among 1,600; multiplexed bead flow cytometry, RGS–Galpha-o binding; RGS4–Galpha-o binding response, % at 10 µM;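 note: fluorescently labeled Galpha-o bound to GDP with aluminium fluoride binding biotinylated RGS beads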
Avidin counter = interferes with biotinylated probe binding to avidin beads; streptavidin beads, fluorescein-biotin binding, flow cytometry; inhibition, % at 10 µM; shares compounds with RGS16-Gao HTS; 1,700 tested, under 10 active; AID 1783;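 active = inhibition above 50%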;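 note: median green fluorescence of gated singlet beads compared with DMSO control wells; 0% = DMSO wells and 100% = complete loss of bead fluorescence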
RGS8-Gao single = confirmation of regulators of human RGS8-Galphao interaction; shares compounds with RGS16-Gao HTS; bead-based flow cytometry RGS8-Galphao binding, fluorescence; actives lie on both sides; binding response (% of control), % at 10 µM; hit rate 3% among 1,700; AID 1836; in the data active = binding response below about 72% or above about 130%; inactive = in between;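 note: Galphao activated as GDP AlF4 complex before binding bead RGS8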
RGS7-Gao single = confirmation of regulators of human RGS7-Galphao interaction. shares compounds with RGS16-Gao HTS. bead-based flow cytometry RGS7-Galphao binding; actives lie on both sides. response (percent of control binding), % at 10 µM. hit rate 7.8% among 1,700. AID 1837; in the data active = response below about 75% or above about 130%; inactive = in between;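 note: fluorescent Galphao activated with GDP and aluminum fluoride binding bead-coupled RGS7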
RGS16-Gao conf = confirmation of regulators of human RGS16-Galphao interaction | hit rate 4% among 1,700 | bead-based flow cytometry, RGS16-Galphao binding; actives lie on both sides | shares compounds with RGS16-Gao HTS | response (% of control binding), % at 10 µM; in the data active = response below about 74% or above about 130%; inactive = in between;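 note: Galphao activated as the GDP aluminium fluoride complex binding bead-coupled RGS16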
RGS4-Gao confirm = RGS4-Galphao interaction regulation, single point confirmation. binding response (% of control), % at 10 µM. RGS4-Galphao binding, multiplexed bead flow cytometry; actives lie on both sides. shares compounds with RGS16-Gao HTS. hit rate 4% among 1,700; in the data active = binding response below about 74% or above about 130%; inactive = in between
RGS19-Gao conf = RGS19-Galphao interaction regulation, single point confirmation; hit rate 5% among 1,700; bead-based flow cytometry RGS19-Galphao binding; actives lie on both sides; shares compounds with RGS16-Gao HTS; response (percent of control binding), % at 10 µM; in the data active = response below about 50% or above about 160%; inactive = in between;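 note: 100% = no compound control and 0% = blank background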
The depositor's hits bear a star; ? = inconclusive; nt = no result shown; [ ] = another dose, or the depositor's remark. This is a sample that favours compounds with a hit; in the whole collection about 1.2% have one here. Unless noted, the rule behind the calls is not given here.

SMILES	RGS7-Gao reg	GSH fluor	RGS4-Gao reg	RGS16-Gao HTS	Avidin bead fluor	RGS8-Gao	Avidin counter	RGS8-Gao single	RGS7-Gao single	RGS16-Gao conf	RGS4-Gao confirm	RGS19-Gao conf	others
O=C(Nc1ccccc1)N1CCCC1	nt	41	nt	nt	nt	nt	1.6	96.8	96.8	98.2	96.4	87.9
CCn1c(O)c(/C=N/N=C/c2ccccc2)c2ccc(C3=NNC(=O)CC3)cc21	nt	37	nt	nt	nt	nt	2.2	99.9	110.5	102.6	104.5	100.0
Cc1ccc(Cn2nnc3c(=O)[nH]c(C4CCCN(S(=O)(=O)c5ccccc5)C4)nc32)cc1 (configuration not stated)	80.2	19	73.3	-106.5*	9	72.6	0.3	104.9	98.5	107.2	105.1	109.1	RGS4-Gao HTS=73.3*
CCN1c2ccc(S(=O)(=O)N3CCOCC3)cc2N(Cc2ccc(OC)cc2)C1C (configuration not stated)	49.9*	11	48.4*	49.5	16	58.7*	-0.5	99.9	95.6	95.5	97.2	96.5
c1ccc(Cn2cnc3ccccc32)cc1	33.9*	13	33.0*	26.4	8	35.2*	-1.1	108.5	116.1	113.1	114.6	112.4
Cc1ccc(NC(=S)N2CCC(N(C)CC3CCCO3)CC2)cc1 (configuration not stated)	99.9	16	100.1	99.7	12	100.9	nt	nt	nt	nt	nt	nt
COc1cc(/C=N/NC(=O)c2ccc(-n3cccc3)cc2)ccc1O	16.0*	11	15.8*	-85.9	-1	14.2*	-1.1	97.2	100.0	96.3	96.9	85.9
O=C(Nc1cccc2ncccc12)c1cccc(F)c1	92.6	7	87.6	96.5	12	96.5	nt	nt	nt	nt	nt	nt
Cn1c(=O)c2c(nc(SCC(=O)c3ccccc3F)n2C)n(C)c1=O	104.0	18	107.6	110.8	11	102.8	nt	nt	nt	nt	nt	nt
NC(=O)NC(=O)COC(=O)c1ccccc1OCc1ccc(F)cc1	?	nt	40.0*	39.7	1	55.1*	-8.3	113.9	117.5	112.3	113.6	112.9
CCNC(=O)c1cc2ccccc2o1	14.7*	25	10.4*	11.2*	-1	16.5*	1.4	97.8	102.1	98.7	99.5	91.7
CCCc1nc(SCC(=O)Nc2nnc(SCC)s2)c2c(=O)n(C)c(=O)n(C)c2n1	43.9*	19	54.0	52.6	4	59.3*	nt	nt	nt	nt	nt	nt	RGS4-Gao HTS=54.0*
COc1ccc(-c2nnn(CCc3nn[nH]n3)n2)cc1OC	95.3	25	92.0	91.2	13	101.5	nt	nt	nt	nt	nt	nt
CCCC(=O)Nc1cccn(Cc2ccccc2Br)c1=O	nt	39	nt	nt	nt	nt	0.2	99.8	101.6	99.6	98.9	113.5
O=c1oc2ccccc2c(N2CCCC2)c1[N+](=O)[O-]	156.6*[activator]	15	157.4*[activator]	179.8*[activator]	21	160.7*[activator]	-0.9	92.5	83.6	87.5	88.9	74.6
COc1ccc(C(=O)NCCc2nnc(SCC(=O)Nc3ccccc3F)n2C)cc1	166.3*[activator]	21	110.7	106.5	80*	100.1	1.0	99.6	95.4	97.6	98.2	104.0	RGS4-Gao HTS=110.7*
Cc1onc(-c2ccc(Cl)cc2Cl)c1-c1csc(N/N=C/c2ccccc2)n1	?	nt	94.6	96.6	5	96.6	nt	nt	nt	nt	nt	nt
Cn1ccnc1SCC(=O)Nc1cccc2ccccc12	103.3	11	103.4	131.2	7	111.3	nt	nt	nt	nt	nt	nt
O=C(N=Nc1c(O)[nH]c2ccc(Br)cc12)c1cc(-c2cccc3ccccc23)n[nH]1	83.3	9	89.2	8.3*	9	67.2	-1.0	93.3	89.8	98.2	96.3	122.8	RGS4-Gao HTS=89.2*
CC(C)c1cccc(C(C)C)c1OCCCCN1CCCC1	nt	35	nt	nt	nt	nt	1.1	99.2	95.6	99.1	95.7	134.4
O=c1c2ccccc2nnn1CSc1nc2ccccc2[nH]1	100.0	12	100.7	92.4	9	98.2	nt	nt	nt	nt	nt	nt
Cc1ccc(S(=O)(=O)N/N=C/c2cccc([N+](=O)[O-])c2)cc1	80.0	13	83.3	-8.2*	6	73.6	0.9	98.9	89.7	96.4	94.3	81.5	RGS4-Gao HTS=83.3*
O=C(CN1N=C(c2ccc(Cl)cc2)CCC1=O)NCCN1CCc2ccccc2C1	4.0*	12	14.5*	-2.4*	-5	12.9*	-1.3	109.8	106.4	115.8	107.1	135.2
CCOc1cc(CNC2CCCC2)c(Cl)cc1OCC(=O)Nc1ccccc1	?	18	105.7	104.7	11	104.4	nt	nt	nt	nt	nt	nt
c1ccc(N(c2ccccc2)c2nc(-n3ccnc3)nc(-n3ccnc3)n2)cc1	nt	43	nt	nt	nt	nt	0.2	101.1	101.4	102.3	100.6	112.9
Cc1cc(S(=O)(=O)N2CCN(c3ccccc3C)CC2)ccc1F	102.4	23	101.8	105.9	5	104.1	nt	nt	nt	nt	nt	nt
Cc1ccc(C(=O)COC(=O)CCCC(=O)Nc2cc(C(F)(F)F)ccc2Cl)cc1C	12.0*	8	19.8*	10.8*	0	25.6*	-1.1	99.7	96.2	99.4	98.9	87.6
CCCN1CCN(CCCNC(=O)CCNC(=O)Cn2ccc3ccccc3c2=O)CC1	104.7	38	103.6	230.4	5	141.7*[activator]	1.7	101.0	102.8	103.0	102.3	106.1	RGS4-Gao HTS=103.6*
c1ccc(-c2nccnc2-c2ccccc2)cc1	?	nt	102.9	108.0	9	103.6	nt	nt	nt	nt	nt	nt
CCCCCCN(C(=O)CCCCCN1C(=O)NC(c2cccc([N+](=O)[O-])c2)C(C(=O)OCc2ccccc2)=C1C)C(C(=O)NCCCC)c1ccc(OCC(=O)OC)c(C(=O)OC)c1 (configuration not stated)	?	nt	92.6	90.5	11	91.4	nt	nt	nt	nt	nt	nt
